Sm TGR inh: inhibitors of Schistosoma mansoni thioredoxin glutathione reductase | Q962Y6 | purified TGR, DTNB reduction, TNB absorbance 405 nm | Potency, µM (top dose mostly 114 µM), inactives show at the highest dose activity change, negative = inhibition, actives largely listed as inhibitors | 360,000 tested, 3% active | AID 485364; further: potency means the concentration at half of the fitted maximal effect; on the % scale 0 is the no-effect control and ±100 the full control effect; nearly all actives have a fitted effect of over 60% in size
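First, TGR (20 nM dispensed) and NADPH were mixed with compound. Second, a 15 min room-temperature incubation followed. Third, further NADPH and then DTNB were added to start the reaction. Finally, TNB absorbance was monitored kinetically.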
Cycloheximide cs: counter-screen hit for Shiga toxin inhibitors, cycloheximide; cell reporter, cycloheximide protein synthesis inhibition counterscreen; max response, %; 300,000 tested, 12% active; AID 2314; in the data active means max response mostly above about 13%, no sharp cut-off; inactive means mostly below about 14%; further: read at 38.3 µM for the half of the compounds with a filed dose; 0% is about no effect
Tb PYK inh: T. brucei pyruvate kinase inhibition; Q57TT1; TbPYK enzyme, Kinase-Glo Plus ATP luminescence, 45 min; Potency, µM (titrated, usually from 76.8 µM), for inactives: at the top dose activity, negative = inhibition, actives largely listed as inhibitors; 410,000 tested, 0.12% active; AID 624173; further: potency means the concentration at half of the fitted maximal effect; on the % scale 0 is the no-effect control and ±100 the full control effect; nearly all actives have a fitted effect of over 50% in size
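Quantitative HTS: titrated library compounds versus trypanosomal pyruvate kinase in TEA buffer (pH 7.2) containing KCl, MgCl2, BSA and Tween-20. Reactions were initiated with ADP, 130 uM final. Kinase-Glo Plus luminescence was read after 45 min at RT.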
Shiga toxin inh: Shiga toxin inhibition; 290,000 tested, 9.2% active; AID 2315; inhibition, % at 38.7 µM; Vero cells, Shiga toxin protein synthesis inhibition reporter; in the data active means inhibition mostly above about 28%, no sharp cut-off; inactive means mostly below about 43%; further: 0% is about no effect
Giardia FBPA inh: inhibitors of Giardia lamblia fructose-1,6-bisphosphate aldolase; A8B2U2; purified Giardia FBPA; Potency, µM (titrated, usually from 59.6 µM), without a hit: at the top dose activity, negative = inhibition, usual class: inhibitors; 290,000 tested, 0.71% active; further: potency means the concentration at half of the fitted maximal effect; on the % scale 0 is the no-effect control and ±100 the full control effect; nearly all actives have a fitted effect of over 55% in size
Target sequence (A8B2U2 whole entry, looked up): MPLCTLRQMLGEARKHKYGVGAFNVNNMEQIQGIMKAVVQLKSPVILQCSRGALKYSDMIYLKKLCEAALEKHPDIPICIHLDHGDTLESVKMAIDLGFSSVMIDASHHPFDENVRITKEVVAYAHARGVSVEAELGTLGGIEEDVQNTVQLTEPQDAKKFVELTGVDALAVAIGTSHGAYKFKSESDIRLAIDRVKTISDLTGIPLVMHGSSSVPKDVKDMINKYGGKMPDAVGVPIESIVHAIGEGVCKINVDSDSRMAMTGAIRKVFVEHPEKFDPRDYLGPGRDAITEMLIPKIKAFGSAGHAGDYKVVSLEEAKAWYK
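Giardia FBPA (40 nM reagent) was preincubated 10 min at RT with compound (up to 57.5 uM final), then substrate plus GAPDH/TPI/NAD/arsenate coupling system with diaphorase/resazurin was added; resorufin fluorescence (525/598 nm) was read after 20 min.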
LmPK inh: blocks Leishmania mexicana pyruvate kinase activity; Potency, µM (doses to about 57.5 µM), for inactives: top-dose activity change, negative = inhibition, hits mostly inhibitors; Q27686; 290,000 tested, 0.37% active; AID 1721; purified LmPK, Kinase-Glo ATP luminescence, 1 h; further: potency means the concentration at half of the fitted maximal effect; on the % scale 0 is the no-effect control and ±100 the full control effect
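Kinase-Glo luminescence read after 1 h RT reaction of 0.1 nM LmPK with 0.5 mM PEP and 0.1 mM ADP. Activity scaled between uninhibited and enzyme-free controls.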
Starred values were filed as active, the others as inactive. The full list was thinned out, with hits kept by preference. Unless noted, the call rests on the fitted dose curve; in most records, active means well fitted curve in the direction sought with a large enough effect; inconclusive means small, poorly fitted or top-dose-only effect, or another doubt; inactive means no such curve, though single readings can be large; an effect the other way counts as inactive or inconclusive.

Results for CCOC(=O)c1cccnc1SCC(=O)Nc1ccc(C)cc1 ?
Sm TGR inh: 3%; Cycloheximide cs: 22*; Tb PYK inh: 1%; Shiga toxin inh: 48; Giardia FBPA inh: -2%; LmPK inh: 5%

Results for C=CCc1ccc(OCCOCCN(C)C)c(OC)c1 ?
Sm TGR inh: 3%; Cycloheximide cs: -3; Tb PYK inh: 1%; Shiga toxin inh: -3; Giardia FBPA inh: inconclusive; LmPK inh: 5%

Results for COc1ccc2c(c1)Cc1sc(NC(=O)c3cccnc3)nc1-2 ?
Sm TGR inh: -3%; Cycloheximide cs: 6; Tb PYK inh: -11%; Shiga toxin inh: 13; Giardia FBPA inh: -17%; LmPK inh: -29%

How did CCCCC(=O)NS(=O)(=O)c1ccc(N=NN2CCCCC2)cc1 do in these assays?
Sm TGR inh: -2%; Cycloheximide cs: -2; Tb PYK inh: -4%; Shiga toxin inh: -2; Giardia FBPA inh: 9%; LmPK inh: 4%

Results for Clc1ccc(-n2ncc3c(NCc4ccco4)ncnc32)cc1 ?
Sm TGR inh: 0%; Cycloheximide cs: 2; Shiga toxin inh: -10; Giardia FBPA inh: -11%; LmPK inh: -2%

How did CCOc1cccc(NC(=O)C2CC(=O)N(CC)C(=Nc3ccc(F)cc3)S2)c1 (stereo not drawn) do in these assays?
Sm TGR inh: 0%; Tb PYK inh: -6%

Results for CCC(C)(C)C1CCc2[nH]nc(C(=O)NCC3CC3)c2C1 (stereo not drawn) ?
Sm TGR inh: 2%; Tb PYK inh: -6%

Results for COc1cccc(CNC(=O)C2CCC(=O)N(CC3CCCCC3)C2)c1OC (stereo not drawn) ?
Sm TGR inh: -20%; Cycloheximide cs: 13; Tb PYK inh: -3%; Shiga toxin inh: 5; LmPK inh: -3%

How did C=Cc1ccc(CSc2nnc(C)n3c2cc2occc23)cc1 do in these assays?
Sm TGR inh: 15%; Tb PYK inh: 1%

What do the screens show for `COc1cccc(C(=O)Nc2ccc3[nH]ncc3c2)c1OC`?
Sm TGR inh: 0%; Cycloheximide cs: 32*; Tb PYK inh: -12%; Shiga toxin inh: 71*; Giardia FBPA inh: 1%; LmPK inh: -1%

Results for CCc1ccc(NC(=O)c2[nH]c(C)c(C(C)=O)c2C)cc1 ?
Sm TGR inh: -4%; Cycloheximide cs: 42*; Tb PYK inh: -6%; Shiga toxin inh: 56*; Giardia FBPA inh: -15%; LmPK inh: -5%

What do the screens show for `O=C(/C=C/c1ccc(Cl)cc1)c1cccnc1`?
Sm TGR inh: 14µM*; Cycloheximide cs: -2; Tb PYK inh: -10%; Shiga toxin inh: -13; Giardia FBPA inh: -5%; LmPK inh: -4%

What do the screens show for `CCOC(=O)Cn1cnc2sc(C(=O)OC)c(C)c2c1=O`?
Sm TGR inh: 3%; Cycloheximide cs: 11; Tb PYK inh: -3%; Shiga toxin inh: 25*; Giardia FBPA inh: 2%; LmPK inh: 0%

Results for CCN1C(=O)CSC1=Nc1ccc(C(=O)O)cc1 ?
Sm TGR inh: -2%; Cycloheximide cs: 8; Tb PYK inh: 1%; Giardia FBPA inh: -3%; LmPK inh: 7%

How did c1csc(-c2nn3c(C4COc5ccccc5O4)nnc3s2)c1 (stereo not drawn) do in these assays?
Sm TGR inh: 7%; Cycloheximide cs: 36*; Tb PYK inh: -26%; Shiga toxin inh: 45*; Giardia FBPA inh: 3%; LmPK inh: 5%

What do the screens show for `COC(=O)C1(CC(C)C)C=C2C(=C(C(C)C)C(=O)C2C)CN1` (stereo not drawn)?
Giardia FBPA inh: -10%

What do the screens show for `CSc1ccccc1NC(=O)Nc1cccc(Cl)c1C`?
Sm TGR inh: 16%; Cycloheximide cs: 21; Tb PYK inh: 2%; Shiga toxin inh: 17; Giardia FBPA inh: 8%; LmPK inh: -5%

Results for Cc1ccc(CNC(=O)CN2Cc3ccccc3C2=O)cc1 ?
Sm TGR inh: -1%; Tb PYK inh: -13%

Compound activity as filed in PubChem.
